Laboratory results as given in PubChem BioAssay (NCATS).
“And” between values parts separate entries of the source, which are not always exact repeats. Equal entries are not always repeated. Results filed as inconclusive are left out. The source made the active and inactive calls. Unless noted, calls follow the shape of the full dose curve.

Legend:
[1] = Cell Viability - BJ (AID 421); settings: BJ fibroblast viability, qHTS;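 also: potency is read from the fitted curve at half-maximal effect; cells exposed to compound for 40 hours at 37 °C before readout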
In short: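 Quantitative HTS: ATP depletion in BJ cells after 40 hr compound exposure in complete culture medium, detected with CellTiter-Glo; AC50 from standard Hill fits.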

[2] = Cell Viability - SK-N-SH (AID 435); settings: SK-N-SH neuroblastoma cell viability qHTS; also: potency is read from the fitted curve at half-maximal effect
In short: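 Cells seeded at 1500 per well and incubated 5 hr at 37 °C. Compound added, then 40 hr at 37 °C. CellTiter-Glo added, 20 min at room temperature, luminescence read.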

[3] = Cell Viability - N2a (AID 540; active = well fitted curve in the direction sought with a large enough effect; an effect the other way counts as inactive or inconclusive;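 also: plate controls were DMSO alone for no effect and tamoxifen control for full effect; nearly all actives have a fitted effect of over 45% in size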); settings: N2a mouse neuroblastoma cell viability; activity change, negative = cytotoxicity: at 92.2 µM (top of the series)
In short: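 CellTiter-Glo ATP luminescence, read 20 min after reagent at room temperature, reported viability following 40 h compound treatment at 37 °C. N2a mouse neuroblastoma cells seeded 1500/well; Hill equation gave AC50.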

[4] = Cell Viability - H-4-II-E (AID 543; active = well fitted curve in the direction sought with a large enough effect; an effect the other way counts as inactive or inconclusive;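 also: cells exposed to compound for 40 hours; % is scaled to controls: 0 for no effect and ±100 for the full control effect; nearly all actives have a fitted effect of over 35% in size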); settings: H-4-II-E rat hepatoma viability; series mostly up to 92.2 µM
In short: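 CellTiter-Glo luminescence (intracellular ATP) measured after 40 h compound exposure at 37 °C in H-4-II-E rat hepatoma cells seeded at 1500/well. Values are AC50s fitted with the standard Hill equation.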

[5] = qHTS assay for small molecule antagonists of peroxisome proliferator-activated receptor delta signaling (AID 588535); settings: HEK293T PPARd-UAS-bla, beta-lactamase FRET ratio, 18 h; 460 nm channel;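 also: cells co-treated with a PPAR-delta agonist as stimulator during compound exposure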
In short: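 Fluorescence from CCF4-loaded GeneBLAzer PPAR-delta-UAS-bla HEK293T cells (2 hrs RT loading) quantified reporter inhibition after an 18 hr, 37 C compound exposure across a titration.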

[6] = target: Peroxisome proliferator-activated receptor gamma (Homo sapiens) (UniProt P37231); assay: qHTS assay for small molecule antagonists of peroxisome proliferator-activated receptor gamma signaling (AID 588537; active = well fitted inhibition curve with a large enough effect in the signal ratio, with a control signal flat, not every such curve was filed as active; the % refers to the signal ratio;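 also: reporter cells co-stimulated with 50 nM rosiglitazone agonist during compound treatment; % of control where 0% means no effect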); settings: HEK293 PPARg-UAS-bla, beta-lactamase ratio, antagonist mode; series mostly up to 76.8 µM
Chain of Peroxisome proliferator-activated receptor gamma (Homo sapiens) (P37231 whole entry, looked up): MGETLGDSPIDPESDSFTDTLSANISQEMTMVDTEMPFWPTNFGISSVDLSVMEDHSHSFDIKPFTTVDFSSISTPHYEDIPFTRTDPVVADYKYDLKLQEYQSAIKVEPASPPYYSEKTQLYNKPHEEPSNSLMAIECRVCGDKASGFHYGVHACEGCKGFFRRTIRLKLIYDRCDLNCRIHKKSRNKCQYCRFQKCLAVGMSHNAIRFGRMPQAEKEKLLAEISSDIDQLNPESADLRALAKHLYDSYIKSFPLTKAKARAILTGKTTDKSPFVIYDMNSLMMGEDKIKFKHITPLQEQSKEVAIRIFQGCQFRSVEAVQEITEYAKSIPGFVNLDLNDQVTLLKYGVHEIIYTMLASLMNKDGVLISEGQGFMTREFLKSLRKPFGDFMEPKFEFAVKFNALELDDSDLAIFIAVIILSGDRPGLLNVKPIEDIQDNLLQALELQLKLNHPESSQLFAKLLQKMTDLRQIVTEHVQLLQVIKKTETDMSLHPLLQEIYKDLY
In short: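 Fluorescence at 460 and 530 nm (405 nm excitation) reported beta-lactamase cleavage of CCF4 after 2 h room-temperature loading. HEK293 reporter cells in 1% charcoal/dextran-treated FBS had received compound and rosiglitazone for 16 h.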

[7] = target: Vitamin D3 receptor (Homo sapiens) (UniProt P11473); assay: qHTS assay for small molecule antagonists of vitamin D receptor signaling (AID 588541); settings: HEK293T VDR-UAS-bla, beta-lactamase ratio, antagonist mode; series mostly up to 76.7 µM;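 also: receptor activated by calcitriol during compound treatment; % is scaled to controls: 0 for no effect and ±100 for the full control effect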
Chain of Vitamin D3 receptor (Homo sapiens) (P11473 whole entry, looked up): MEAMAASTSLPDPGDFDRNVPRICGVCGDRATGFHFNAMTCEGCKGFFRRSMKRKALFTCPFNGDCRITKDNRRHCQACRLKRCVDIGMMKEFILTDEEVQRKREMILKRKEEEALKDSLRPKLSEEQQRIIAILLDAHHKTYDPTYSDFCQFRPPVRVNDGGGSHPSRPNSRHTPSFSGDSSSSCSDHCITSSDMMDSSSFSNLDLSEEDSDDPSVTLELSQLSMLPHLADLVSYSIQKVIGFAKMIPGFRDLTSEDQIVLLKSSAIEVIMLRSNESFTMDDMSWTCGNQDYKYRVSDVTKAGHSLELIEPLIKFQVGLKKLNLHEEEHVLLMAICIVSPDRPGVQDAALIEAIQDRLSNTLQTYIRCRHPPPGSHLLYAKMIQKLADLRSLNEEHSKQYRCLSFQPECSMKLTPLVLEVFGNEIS
In short: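 VDR-UAS-bla HEK293T cells in 2% charcoal-stripped FBS were stimulated with 1-alpha,25-dihydroxyvitamin D3 (3 nM final) plus compound for 16 h at 37 C. The beta-lactamase CCF4 readout was normalized to 50 nM agonist and DMSO, and Hill fits gave IC50.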

[8] = target: Retinoic acid receptor RXR-alpha (Homo sapiens) (UniProt P19793); assay: qHTS assay for small molecule agonists of retinoid X receptor alpha signaling (AID 588544); settings: HEK293T RXRa-UAS-bla, beta-lactamase reporter, 18 h; series mostly up to 76.7 µM;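 also: 0% = DMSO basal wells and 100% = reference agonist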
Chain of Retinoic acid receptor RXR-alpha (Homo sapiens) (P19793 whole entry, looked up): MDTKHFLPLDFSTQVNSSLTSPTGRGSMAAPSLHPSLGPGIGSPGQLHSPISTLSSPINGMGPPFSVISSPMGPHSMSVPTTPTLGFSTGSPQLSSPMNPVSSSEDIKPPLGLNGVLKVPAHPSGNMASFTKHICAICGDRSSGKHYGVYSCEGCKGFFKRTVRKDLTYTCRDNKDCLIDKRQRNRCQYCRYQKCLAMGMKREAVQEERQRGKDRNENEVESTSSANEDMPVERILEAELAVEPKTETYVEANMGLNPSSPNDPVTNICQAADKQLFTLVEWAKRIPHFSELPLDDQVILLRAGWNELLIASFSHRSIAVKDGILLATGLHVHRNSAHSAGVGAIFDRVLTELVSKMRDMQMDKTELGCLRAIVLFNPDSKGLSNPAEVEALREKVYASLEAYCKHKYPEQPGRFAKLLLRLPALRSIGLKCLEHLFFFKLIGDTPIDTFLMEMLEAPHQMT

[9] = qHTS assay for small molecule agonists of the antioxidant response element (ARE) signaling pathway (AID 651741; active = well fitted activation curve with a large enough effect in the signal ratio; the % refers to the signal ratio; also: potency is read from the fitted curve at half-maximal effect; as to activation: % of control where 0% means no effect); settings: HepG2 ARE-bla reporter, beta-lactamase FRET ratio, 16 h; series mostly up to 96 µM
In short: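 Stably integrated ARE-beta-lactamase reporter HepG2 cells; 16 h compound incubation, 37 C; LiveBLAzer FRET substrate 2 h at room temperature; fluorescence intensity.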

[10] = Cell Viability - NIH 3T3 (AID 541; active = well fitted curve in the direction sought with a large enough effect; an effect the other way counts as inactive or inconclusive;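 also: cells exposed to compound for 40 hours; nearly all actives have a fitted effect of over 25% in size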; also: potency is read from the fitted curve at half-maximal effect;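 as to activity change, negative = cytotoxicity: plate controls were DMSO alone for no effect and tamoxifen positive control for full effect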); settings: NIH 3T3 cell viability, qHTS; activity change, negative = cytotoxicity: at 92.2 µM (top of the series)
In short: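 Intracellular ATP (CellTiter-Glo luminescence, 20 min at room temperature) measured after 40 hr compound exposure at 37 °C of 1000 NIH 3T3 mouse fibroblasts/well in complete medium; AC50 derived by Hill-equation modelling of qHTS concentration-response curves.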

[11] = Cell Viability - SH-SY5Y (AID 544; active = well fitted curve in the direction sought with a large enough effect; an effect the other way counts as inactive or inconclusive;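 also: cells exposed to compound for 40 hours; nearly all actives have a fitted effect of over 55% in size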); settings: SH-SY5Y neuroblastoma cell viability; viability change, negative = cytotoxic: at 92.2 µM (top of the series)
In short: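 Cytotoxicity measured via ATP-dependent luciferase luminescence (CellTiter-Glo) following 40 h, 37 °C exposure of 1500 SH-SY5Y cells per well. Concentration-response data were fitted with the standard Hill equation to give AC50.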

[12] = Cellular Toxicity (caspase-3) Jurkat (AID 655; active = well fitted curve in the direction sought with a large enough effect; an effect the other way counts as inactive or inconclusive;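 also: cells exposed to compound for 16 h at 37 °C before reading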); settings: Jurkat caspase-3 activation, luminescence; caspase-3 activation: at 92.2 µM (top of the series), DMSO = 0%, tamoxifen = 100%
In short: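 Caspase 3/7 activation is scored as increased luminescence in Jurkat cells cultured with compound for 16 hours in complete medium. AC50 values come from Hill fits of qHTS concentration-response data normalized to DMSO and 100 uM tamoxifen controls.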

[13] = target: Bile acid receptor (Homo sapiens) (UniProt Q96RI1); assay: qHTS assay for small molecule antagonists of farnesoid X receptor signaling (AID 588526); settings: HEK293T FXR-UAS-bla, beta-lactamase ratio, antagonist mode; series mostly up to 76.7 µM; also: % is scaled to controls: 0 for no effect and ±100 for the full control effect
Chain of Bile acid receptor (Homo sapiens) (Q96RI1 whole entry, looked up): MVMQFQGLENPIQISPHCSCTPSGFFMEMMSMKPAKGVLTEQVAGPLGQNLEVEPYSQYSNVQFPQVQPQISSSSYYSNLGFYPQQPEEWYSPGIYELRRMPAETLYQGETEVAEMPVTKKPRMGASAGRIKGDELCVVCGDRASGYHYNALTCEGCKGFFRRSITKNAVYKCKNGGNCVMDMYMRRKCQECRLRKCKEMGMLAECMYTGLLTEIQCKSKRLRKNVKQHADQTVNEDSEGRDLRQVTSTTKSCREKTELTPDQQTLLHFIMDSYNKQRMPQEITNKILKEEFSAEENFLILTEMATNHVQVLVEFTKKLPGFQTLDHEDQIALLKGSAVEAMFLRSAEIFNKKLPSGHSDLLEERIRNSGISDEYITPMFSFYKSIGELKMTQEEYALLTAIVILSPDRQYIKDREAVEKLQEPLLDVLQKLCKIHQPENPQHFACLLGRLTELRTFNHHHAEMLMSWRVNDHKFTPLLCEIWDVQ
In short: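 Antagonist mode: titrated compounds tested against chenodeoxycholic acid stimulation (normalized to 50 uM CDCA and DMSO) in GeneBLAzer HEK293T cells for 16 h. Beta-lactamase read by CCF4 fluorescence; IC50 from Hill fits.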

[14] = target: Bile acid receptor (Homo sapiens) (UniProt Q96RI1); assay: qHTS assay for small molecule agonists of farnesoid X receptor signaling (AID 588527); settings: HEK293T FXR-UAS-bla, beta-lactamase ratio, 16 h; stronger effect = higher value;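 also: 0% = vehicle basal and 100% = reference agonist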
In short: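 Quantitative HTS used FXR-UAS-bla HEK293T cells with 16 h compound incubation at 37 C. EC50 values came from concentration-response curves normalized to chenodeoxycholic acid.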

[15] = target: Glucocorticoid receptor (Homo sapiens) (UniProt P04150); assay: qHTS assay for small molecule agonists of glucocorticoid receptor signaling (AID 588532; active = well fitted curve in the direction sought with a large enough effect in the signal ratio, with a control signal flat; the % refers to the signal ratio;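 also: 100% = dexamethasone at 0.1 µM and 0% = DMSO only wells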); settings: HeLa MMTV-bla, beta-lactamase ratio, agonist, 18 h; stronger effect = higher value; percent of dexamethasone control, DMSO zero
Chain of Glucocorticoid receptor (Homo sapiens) (P04150 whole entry, looked up): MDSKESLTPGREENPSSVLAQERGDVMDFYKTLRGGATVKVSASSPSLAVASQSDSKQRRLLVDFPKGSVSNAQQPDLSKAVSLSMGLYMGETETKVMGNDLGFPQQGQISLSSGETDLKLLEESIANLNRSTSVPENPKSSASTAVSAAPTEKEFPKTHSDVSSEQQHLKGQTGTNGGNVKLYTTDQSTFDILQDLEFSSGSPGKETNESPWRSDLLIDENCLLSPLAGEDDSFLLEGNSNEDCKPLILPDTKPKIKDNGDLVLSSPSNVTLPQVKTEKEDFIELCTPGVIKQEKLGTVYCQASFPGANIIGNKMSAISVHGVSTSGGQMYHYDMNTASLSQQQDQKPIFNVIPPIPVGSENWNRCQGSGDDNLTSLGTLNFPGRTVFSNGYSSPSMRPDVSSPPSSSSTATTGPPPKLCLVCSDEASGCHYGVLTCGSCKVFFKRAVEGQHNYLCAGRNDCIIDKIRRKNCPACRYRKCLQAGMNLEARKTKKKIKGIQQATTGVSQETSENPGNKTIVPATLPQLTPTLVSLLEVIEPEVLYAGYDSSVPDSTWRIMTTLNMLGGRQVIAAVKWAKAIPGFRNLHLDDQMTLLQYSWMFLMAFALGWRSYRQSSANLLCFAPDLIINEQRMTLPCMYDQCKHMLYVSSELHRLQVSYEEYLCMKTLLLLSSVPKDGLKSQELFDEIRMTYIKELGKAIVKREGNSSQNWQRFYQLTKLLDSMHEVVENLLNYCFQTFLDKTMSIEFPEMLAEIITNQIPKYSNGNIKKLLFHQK
In short: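 Cells were plated and rested 3-5 h at 37 C, compounds were added in titration and incubated 18 h, then CCF4 substrate was loaded for 2 h at RT before reading blue/green fluorescence. EC50 came from Hill-equation fitting.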

[16] = target: Glucocorticoid receptor (Homo sapiens) (UniProt P04150); assay: qHTS assay for small molecule antagonists of glucocorticoid receptor signaling (AID 588533; active = well fitted inhibition curve with a large enough effect in the signal ratio, with a control signal flat, not every such curve was filed as active; the % refers to the signal ratio; also: % is scaled to controls: 0 for no effect and ±100 for the full control effect); settings: HeLa MMTV-bla, GRE beta-lactamase ratio, antagonist mode, 18 h; series mostly up to 76.8 µM
In short: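 Antagonist-mode qHTS: compound titrations added to GRE-bla HeLa cells, then dexamethasone 2 nM final; 18 h, 37 C. CCF4 FRET fluorescence normalized to dexamethasone and DMSO; IC50 from Hill fit.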

[17] = qHTS assay for small molecule disruptors of the mitochondrial membrane potential - 1 hr assay (AID 651754); settings: series mostly up to 92.2 µM; also: % is scaled to controls: 0 for no effect and ±100 for the full control effect; nearly all actives have a fitted effect of over 35% in size
In short: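 Mitochondrial potential in living HepG2 cells after 1 hr compound treatment at 37C was read with Mito-MPS dye added for a further 30 min. Red aggregate and green monomer fluorescence were measured; loss of potential leaves dye as cytoplasmic monomers.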

[18] = target: Estrogen receptor (Homo sapiens) (UniProt P03372); assay: qHTS assay for small molecule antagonists of estrogen receptor alpha signaling (AID 588513; active = well fitted curve in the direction sought with a large enough effect in the signal ratio, with a control signal flat, not every such curve was filed as active; the % refers to the signal ratio; also: % is scaled to controls: 0 for no effect and ±100 for the full control effect); settings: ER-alpha-UAS-bla HEK293, beta-lactamase ratio, antagonist mode; series mostly up to 76.9 µM
Chain of Estrogen receptor (Homo sapiens) (P03372 whole entry, looked up): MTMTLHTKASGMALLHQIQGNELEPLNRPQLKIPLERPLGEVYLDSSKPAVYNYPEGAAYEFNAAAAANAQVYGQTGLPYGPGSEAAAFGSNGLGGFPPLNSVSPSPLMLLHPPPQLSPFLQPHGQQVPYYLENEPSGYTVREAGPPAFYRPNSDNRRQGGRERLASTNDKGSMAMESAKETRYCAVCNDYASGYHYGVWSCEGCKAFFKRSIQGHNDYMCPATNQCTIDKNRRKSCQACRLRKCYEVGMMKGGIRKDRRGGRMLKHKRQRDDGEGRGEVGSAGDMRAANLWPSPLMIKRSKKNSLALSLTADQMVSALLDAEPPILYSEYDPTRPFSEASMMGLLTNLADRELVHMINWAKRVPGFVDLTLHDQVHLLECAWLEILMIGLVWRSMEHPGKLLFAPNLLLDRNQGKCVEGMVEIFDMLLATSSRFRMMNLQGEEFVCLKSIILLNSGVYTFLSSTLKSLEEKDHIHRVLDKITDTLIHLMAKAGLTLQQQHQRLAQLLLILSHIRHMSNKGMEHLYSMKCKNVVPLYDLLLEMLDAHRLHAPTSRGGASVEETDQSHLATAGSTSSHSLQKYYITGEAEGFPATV
In short: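 Cells were plated at 5000/well and incubated 4 h at 37 C. Compounds were added as 1:2 dilution series, duplicates. 17-beta-estradiol (0.5nM final) was added for 18 h before CCF4 detection.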

[19] = target: Estrogen receptor (Homo sapiens) (UniProt P03372); assay: qHTS assay for small molecule agonists of estrogen receptor alpha signaling (AID 588514); settings: ER-alpha-UAS-bla HEK293, beta-lactamase ratio, 18 h; series mostly up to 76.8 µM;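 also: 0% = vehicle only and 100% = reference agonist; nearly all actives have a fitted effect of over 70% in size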
In short: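 EC50 and efficacy came from Hill fits of beta-lactamase reporter signal (CCF4 dye, 2 h at room temperature) scaled between DMSO and 20 nM 17-beta-estradiol. Agonist mode: HEK293 ER-alpha-UAS-bla cells in charcoal/dextran-stripped serum medium, 18 h compound exposure at 37 C.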

[20] = target: Peroxisome proliferator-activated receptor delta (Homo sapiens) (UniProt Q03181); assay: qHTS assay for small molecule agonists of peroxisome proliferator-activated receptor delta signaling (AID 588534); settings: HEK293T PPARdelta-UAS-bla, beta-lactamase ratio, 18 h; series mostly up to 76.7 µM;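 also: 0% = DMSO basal wells and 100% = positive control agonist at 10 µM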
Chain of Peroxisome proliferator-activated receptor delta (Homo sapiens) (Q03181 whole entry, looked up): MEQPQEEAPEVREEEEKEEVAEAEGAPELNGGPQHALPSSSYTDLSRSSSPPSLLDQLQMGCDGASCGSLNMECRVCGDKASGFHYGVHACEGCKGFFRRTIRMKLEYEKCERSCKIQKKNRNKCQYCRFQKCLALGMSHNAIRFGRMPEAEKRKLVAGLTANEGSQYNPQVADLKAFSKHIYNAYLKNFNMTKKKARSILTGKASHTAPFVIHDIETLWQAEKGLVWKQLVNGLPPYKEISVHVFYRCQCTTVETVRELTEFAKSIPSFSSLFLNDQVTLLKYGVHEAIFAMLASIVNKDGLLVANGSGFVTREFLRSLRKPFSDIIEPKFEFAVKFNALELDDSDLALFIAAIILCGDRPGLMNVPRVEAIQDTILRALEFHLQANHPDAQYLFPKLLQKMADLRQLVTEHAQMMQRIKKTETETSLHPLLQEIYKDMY
In short: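 Agonist-mode beta-lactamase reporter readout (CCF4 dye, 2 h at RT) after 18 h at 37 °C exposure to a titration; Hill-equation fitting gave EC50 and maximal response.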

Nc1ccc([N+](=O)[O-])cc1N
3.68%: max response [5]
inactive: Potency [1] > 92 µM | Potency [2] > 92 µM | Potency [3] | Potency [4] | Potency [6] | outcome [7] | outcome [8]
active: Potency [9] 3.76 µM and 2.73 µM

CN(C)C(=O)Nc1ccc(Cl)cc1
-2.77% and 22.5%: max response [5]
inactive: Potency [1] > 92 µM | Potency [2] > 92 µM | Potency [3] | Potency [10] | Potency [4] | Potency [11] | caspase-3 activation [12] -0.0397% | outcome [13] | activation [14] 0.657% and 0.9% | activation [15] 8.83% and -10.8% | outcome [16] | Potency [6] | outcome [7] | Potency [9] | Potency [17]

O=[N+]([O-])c1cc(Cl)c(Cl)c(Cl)c1
active: activity change, negative = cytotoxicity [10] -119%
30.2%: max response [5]
inactive: Potency [1] > 92 µM | Potency [2] > 92 µM | Potency [3] | Potency [4] | Potency [11] | Potency [18] | Potency [19] | outcome [13] | activation [14] -2.43% | outcome [20] | Potency [17]

O=[N+]([O-])c1ccccc1O
inactive: Potency [1] > 92 µM | Potency [10] | Potency [4] | activation [15] 0.494% | outcome [16] | Potency [6] | Potency [17]

COC(C)(C)C
-16.9%: max response [5]
inactive: Potency [1] > 92 µM | Potency [2] > 92 µM | Potency [3] | Potency [10] | Potency [4] | outcome [20] | outcome [7] | outcome [8] | Potency [9] | Potency [17]

O=Cc1ccc(Cl)cc1Cl
inactive: Potency [1] > 92 µM | Potency [2] > 92 µM | Potency [3] | Potency [10] | Potency [4] | Potency [11] | caspase-3 activation [12] 8.63% | outcome [16] | outcome [20] | Potency [6] | outcome [7] | outcome [8] | Potency [17]
-26.8%: max response [5]

Oc1cccc(Cl)c1
inactive: Potency [1] > 92 µM | Potency [2] > 92 µM | Potency [3] | Potency [10] | Potency [4] | Potency [11] | caspase-3 activation [12] 0.0873% | Potency [18] | Potency [19] | activation [14] 2.65% | activation [15] -11.4% | outcome [16] | Potency [6] | outcome [7] | Potency [17]

O=C(O)C(Br)CBr (stereo not drawn)
31.3%: max response [5]
inactive: Potency [1] > 92 µM | Potency [2] > 92 µM | Potency [3] | caspase-3 activation [12] 1.63% | Potency [18] | Potency [19] | activation [15] -2.23% | outcome [20] | outcome [8]
active: Potency [9] 42.2 µM

CN1CSC(=S)N(C)C1
inactive: Potency [1] > 92 µM | Potency [3] | Potency [18] | Potency [19] | activation [14] 0.811% and -0.41% | activation [15] 6.16% | outcome [16] | outcome [20] | Potency [6] | outcome [7]
active: Potency [10] 1.26 µM | Potency [9] 42.2 µM and 27.3 µM
